Potency, outcome and max response data for 13 compounds are collected here from PubChem BioAssay (NCATS).

Molecules are shown by their SMILES. Values joined by “and” are separate entries in the source; they are usually repeats but may differ in a detail not shown here. Identical values can stand only once. Records with an inconclusive call do not appear. Values without a mark were called inactive. Active and inactive are the calls of the source. The call rests on the fitted dose curve; in most records, active means well fitted inhibition curve with a large enough effect; inconclusive means small, poorly fitted or top-dose-only effect; inactive means flat fitted curve, though single readings scatter.

One assay deals with W2. Put plainly: qHTS profiling for inhibitors of Plasmodium falciparum proliferation (AID 504749). Further: potency means the concentration at half of the fitted maximal effect. The following applies: P. falciparum in erythrocytes, SYBR Green DNA, 72 h; series mostly up to 28.7 µM. In short, it runs like this:
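Parasite proliferation within erythrocytes, 72 h exposure. Endpoint: SYBR Green I fluorescence after overnight lysis at room temperature. Controls: 0.29 uM artemisinin, DMSO.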
A general note: Quantitative high-throughput screening tests each substance at several concentrations.

Another assay deals with CRL-7250. Put plainly: Cytotoxic Profiling of Annotated Libraries Using Quantitative High-Throughput Screening (AID 1296008). Further: potency means the concentration at half of the fitted maximal effect. On max response: on the % scale 0 is the no-effect control and ±100 the full control effect. The following applies: Five cell lines viability, CellTiter-Glo ATP luminescence, 48-72 h; max response: active compounds read low. In short, it runs like this: (§1)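 Compounds were pin-transferred onto cells and incubated 48 or 72 hr at 37 degree Celsius, 95% humidity. CellTiter-Glo was added, plates sat 10 min at room temperature, then ATP-coupled luminescence was imaged as the viability read-out.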
(In general: In ATP-based viability assays light output follows the ATP content of the culture.)

A further assay has as its system HEK293. The description is as above. The following applies: Five cell lines viability, CellTiter-Glo ATP luminescence, 48-72 h; max response: active compounds read low. In short, it runs like this:
as §1

The subject of assay [1] is HaCat. The assay is described as above. The following applies: Five cell lines viability, CellTiter-Glo ATP luminescence, 48-72 h; max response: active compounds read low. In outline: as §1
For the next assay, the system named is KB-3-1. The description is as above. The following applies: Five cell lines viability, CellTiter-Glo ATP luminescence, 48-72 h; max response: active compounds read low. In short, it runs like this: as §1
For another assay, the system named is NIH3T3. Described as above. The following applies: Five cell lines viability, CellTiter-Glo ATP luminescence, 48-72 h; max response: active compounds read low. In short, it runs like this:
as §1

In assay [2] the test system is HACAT. Put plainly: qHTS assay to identify novel small-molecules to repurpose for Merkel cell carcinoma treatment (AID 1296009). The following applies: MCC and control cell lines, CellTiter-Glo viability, 72 h; at 44.8 µM (top of the series) unless noted. In short, it runs like this: (§2)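 qHTS format: cells treated with library compounds in DMSO across 8 (NPC) or 11 (MIPE) concentrations. Readout after 72 hr at 37 degree celsius was CellTiter-Glo luminescence.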

In another assay the test system is HEK293T. Described as above. The following applies: MCC and control cell lines, CellTiter-Glo viability, 72 h; at 44.8 µM (top of the series) unless noted. In short, it runs like this: as §2
Another assay has as its system MCC-13. Described as above. The following applies: MCC and control cell lines, CellTiter-Glo viability, 72 h; series mostly up to 46 µM. In outline: as §2
The subject of a further assay is MCC-26. Described as above. The following applies: MCC and control cell lines, CellTiter-Glo viability, 72 h; series mostly up to 46 µM. In short, it runs like this:
as §2
Further: nearly all actives have a fitted effect of over 60% in size.

As to `CNC[C@@H](O)[C@@H](O)[C@H](O)[C@H](O)CO`, the Potency result in the assay with W2, in the assay with MCC-13 and in the assay on MCC-26 was “inactive” throughout. The outcome in the assay on CRL-7250, in the assay with HEK293, in the assay with HaCat [1], in the assay on NIH3T3, with HACAT [2] and in the assay on HEK293T was inactive. The max response in the assay on KB-3-1 is 5.74%.
Consider `Cc1nccn1CC1CCc2c(c3ccccc3n2C)C1=O` (configuration not stated), for which the max response with CRL-7250 was -48.9% and -2.23% and -14.6%; in the assay on HEK293 it was -1.64% and -12.7% and -0.203%; in the assay on HaCat [1], -3.6% and 4.03%; with NIH3T3, -4.36% and -4.32% and -0.458%. In addition, the compound was called inactive with HaCat [1] and in the assay with HACAT [2]. The Potency entry in the assay on MCC-13 and in the assay on MCC-26 was “inactive” throughout.
Consider `COc1cc(OC)c(C(=O)CCCN2CCCC2)c(OC)c1`, for which the Potency result in the assay with W2, in the assay with MCC-13 and in the assay on MCC-26 was “inactive” each time. The compound was classed as inactive with CRL-7250 and in the assay on NIH3T3. The max response with HEK293 was -1.67% and -16.3%; in the assay on HaCat [1], 4.83% and -3.89%; with KB-3-1, -2.3% and 3.48%; in the assay on NIH3T3, -4.19%.
On to `Oc1ccc(OCc2ccccc2)cc1`, for which the max response with CRL-7250 is -0.407% and -9.61%; in the assay with HEK293, -5.94% and -19.5%; with HaCat [1], -14% and -4.74%; in the assay on KB-3-1 it was 45.1%. Moreover, the outcome in the assay with KB-3-1 and in the assay with NIH3T3 was inactive. The Potency result with MCC-13 and in the assay with MCC-26 was “inactive” each time.
In the case of `CC(C)[C@H](N)C(=O)OCCOCn1cnc2c(=O)[nH]c(N)nc21`, the Potency result in the assay with W2, in the assay on MCC-13 and in the assay with MCC-26 was “inactive” in each case. For the same compound, the max response is -3.66% and 1.07% in the assay with CRL-7250; 4.44% with HEK293. Also, the compound was classed as inactive with HEK293, with HaCat [1], with NIH3T3, in the assay on HACAT [2] and with HEK293T.
Consider `C[C@H](Cn1cnc2c(N)ncnc21)OCP(=O)(O)O`, for which the Potency entry in the assay with W2, in the assay on MCC-13 and in the assay on MCC-26 was “inactive” throughout. In addition, the max response in the assay with CRL-7250 is 3.36%. For the same compound, the compound was classed as inactive in the assay on HEK293, with HaCat [1], in the assay on KB-3-1, with NIH3T3, with HACAT [2] and in the assay on HEK293T.
Regarding `CN1CCC(=C2c3ccccc3CCc3sccc32)CC1`, the Potency was 1.51 µM (active) in the assay on W2; 26.4 µM (active) and 10.6 µM (active) with HEK293. The max response was -8.84% and -2.17% in the assay on CRL-7250; -12.2% and -19.3% in the assay on KB-3-1; 2.3% with NIH3T3. The call with HaCat [1], with NIH3T3 and in the assay on HACAT [2] was inactive. Moreover, the Potency entry in the assay with MCC-13 and with MCC-26 was “inactive” in each case.
In the case of `O=C(CCc1ccc(O)cc1)c1c(O)cc(O)cc1O`, the outcome in the assay on CRL-7250, with HaCat [1], in the assay with KB-3-1, in the assay on NIH3T3 and with HACAT [2] was inactive. Moreover, the max response in the assay on HEK293 is 0.264%. Also, the Potency result in the assay on MCC-13 and with MCC-26 was “inactive” throughout.
On to `Cc1ccc(Nc2nccc(N(C)c3ccc4c(C)n(C)nc4c3)n2)cc1S(N)(=O)=O`, for which the Potency is 6.51 µM (active) in the assay with CRL-7250; 11.8 µM (active) with HEK293; 7.43 µM (active) and 7.31 µM (active) in the assay on NIH3T3. The max response with HaCat [1] was -13.5% and -50.9%; in the assay with KB-3-1, -14.3% and -5.07% and -20.5%. Also, the compound was called inactive in the assay on HaCat [1] and in the assay on HACAT [2]. For the same compound, the Potency entry in the assay with MCC-13 and with MCC-26 was “inactive” throughout.
`N[C@@H](Cc1cc(I)c(Oc2cc(I)c(O)c(I)c2)c(I)c1)C(=O)O`: the Potency entry in the assay on W2, with MCC-13 and in the assay on MCC-26 was “inactive” in each case. Further, the max response is 0.853% and -3.78% and 2.29% in the assay with CRL-7250; 0.988% and -21.3% and 2.79% with HEK293; -2.11% in the assay with HaCat [1]; -0.982% and 2.52% in the assay on KB-3-1; -14.5% in the assay with NIH3T3. Also, the outcome in the assay on HaCat [1], in the assay on KB-3-1, in the assay on NIH3T3 and in the assay on HACAT [2] was inactive.
For `O=C(NCCO[N+](=O)[O-])c1cccnc1`, the Potency result in the assay on W2, in the assay with MCC-13 and in the assay with MCC-26 was “inactive” throughout. Besides, the max response with CRL-7250 was -0.661% and -5.95%; in the assay with HaCat [1] it was 4.19%. The compound was classed as inactive with HEK293, in the assay with HaCat [1], in the assay with KB-3-1, in the assay on NIH3T3, with HACAT [2] and with HEK293T.
For `COc1ccccc1N1CCN(CCN(C(=O)C2CCCCC2)c2ccccn2)CC1`, the outcome with CRL-7250 and in the assay with NIH3T3 was inactive. Further, the max response in the assay on HEK293 is 3.7%; in the assay on HaCat [1], 1.26% and -29.9%; in the assay with KB-3-1, -8.11% and 2.92%; in the assay on NIH3T3 it was -13.5%. The Potency result in the assay with MCC-13 and with MCC-26 was “inactive” throughout.
On to `Nc1ncn([C@H]2C[C@H](O)[C@@H](CO)O2)c(=O)n1`, for which the max response was -5.93% and -8.36% in the assay with CRL-7250; 9.32% with KB-3-1; -24.2% in the assay on NIH3T3. Moreover, the Potency in the assay with HEK293 was 18.7 µM (active). Also, the compound was called inactive in the assay on HaCat [1], with KB-3-1 and in the assay with HACAT [2]. Also, the Potency entry in the assay on MCC-13 and in the assay on MCC-26 was “inactive” throughout.
